MPTP block: inhibitors of mitochondrial permeability transition pore; isolated mouse mitochondria, Ca2+ swelling absorbance, 30 min; inhibition, % at 10 µM; actives 1.4% (n = 360,000);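 active means inhibition of 50% or more, scaled per plate between neutral and stimulator controls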;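 further: 0% = DMSO wells given calcium and 100% = 1 mM EGTA wells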
ADAM17 inh: ADAM17 inhibition, QFRET primary screen | AID 720648 | P78536 | inhibition, % at 6.95 µM | recombinant ADAM17, EDANS/DABCYL FRET peptide cleavage | actives 0.83% (n = 370,000);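 active means inhibition above the mean of compounds lying between control limits plus 3 SD, set per campaign, cut at about 8.5% in these data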;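 further: 0% = DMSO-only wells as the low control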
Pemphigus Ab inh: inhibitors of pemphigus antibody binding to human desmoglein-3; binding (percent of control), % at 10 µM; actives 0.48% (n = 310,000); AID 588358; P32926; DSG3-coupled beads, scFv-anti-DSG3-GFP binding, flow cytometry; stronger effect = lower value;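 active means binding more than 3 SD below its plate's average and above zero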;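 further: hits lower antibody fragment binding to DSG3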
Target sequence (P32926 whole entry, looked up, the tested form may be a part): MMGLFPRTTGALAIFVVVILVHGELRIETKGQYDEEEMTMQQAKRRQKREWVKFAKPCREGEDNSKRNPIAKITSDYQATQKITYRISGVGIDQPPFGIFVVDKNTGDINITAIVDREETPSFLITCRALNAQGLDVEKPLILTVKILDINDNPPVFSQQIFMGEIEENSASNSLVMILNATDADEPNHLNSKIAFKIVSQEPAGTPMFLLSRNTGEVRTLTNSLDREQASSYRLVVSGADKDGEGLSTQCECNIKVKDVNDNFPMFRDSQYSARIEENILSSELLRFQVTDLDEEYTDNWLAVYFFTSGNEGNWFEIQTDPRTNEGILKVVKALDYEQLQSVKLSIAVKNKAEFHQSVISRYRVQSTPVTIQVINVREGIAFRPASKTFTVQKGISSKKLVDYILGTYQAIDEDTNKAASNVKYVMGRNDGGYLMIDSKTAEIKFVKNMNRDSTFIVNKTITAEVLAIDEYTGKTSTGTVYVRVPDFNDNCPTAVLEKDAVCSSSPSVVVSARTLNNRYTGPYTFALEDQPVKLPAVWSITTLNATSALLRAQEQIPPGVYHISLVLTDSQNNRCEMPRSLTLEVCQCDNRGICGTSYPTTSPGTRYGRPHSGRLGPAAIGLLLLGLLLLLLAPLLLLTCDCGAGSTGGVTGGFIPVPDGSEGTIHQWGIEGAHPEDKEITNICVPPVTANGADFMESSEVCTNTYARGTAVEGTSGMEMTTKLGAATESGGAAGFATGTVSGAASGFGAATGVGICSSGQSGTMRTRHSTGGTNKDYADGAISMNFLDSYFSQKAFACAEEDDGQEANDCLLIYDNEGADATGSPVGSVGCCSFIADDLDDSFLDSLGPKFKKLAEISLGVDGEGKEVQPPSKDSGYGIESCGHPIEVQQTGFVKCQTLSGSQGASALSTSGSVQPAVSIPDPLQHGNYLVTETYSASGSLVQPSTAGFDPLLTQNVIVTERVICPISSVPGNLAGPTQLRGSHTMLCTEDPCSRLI
rCAG RNA binder: binds r(CAG) RNA repeats; r(CAG) RNA repeat, TO-PRO-1 dye displacement fluorescence; inhibition, % at 3 µM; actives 1.3% (n = 370,000); AID 651821;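 active means inhibition above the plate cutoff, the mean of all test compounds on that plate plus 3 SD, cut at about 35% in these data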;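 further: 0% = DMSO alone and 100% = 100 µM mitoxantrone as full dye displacement; higher means more dye released from RNA so lower well fluorescence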
ADAM10 inh: inhibitors of human ADAM10; recombinant ADAM10, EDANS/DABCYL FRET peptide cleavage, 3 h; inhibition, % at 7 µM; actives 0.62% (n = 370,000); AID 720582;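 active means inhibition above a per-campaign cutoff equal to the mean of compounds falling between control-based bounds plus 3 SD, cut at about 20% in these data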;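 further: 0% = DMSO wells while the 100% control is not disclosed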
KLK7 zymogen act: activators of human kallikrein-7 zymogen. purified proKLK7, EDANS-DABCYL substrate fluorescence; 100% is mature enzyme control, 0% vehicle. P49862. actives 0.9% (n = 370,000). activation, % at 7 µM;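 active means activation above the mean of all tested compounds plus 3 SD, computed per campaign excluding outliers beyond control limits, cut at about 13% in these data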
* marks the source's active call; other numbers are inactive results; . = no result shown; ! = not confirmed by another sample. Rows were chosen to be rich in hits. Some 4.7% of all compounds tested hit in one or more screens of this group.

SMILES	MPTP block	ADAM17 inh	Pemphigus Ab inh	rCAG RNA binder	ADAM10 inh	KLK7 zymogen act
CCOC(=O)c1ccc(NC(=O)c2ccc(C)c(S(=O)(=O)N3CCOCC3)c2)cc1	-4	6	86	0	-2	1
C/C(N)=C(/C#N)C(=O)CSc1nnc(-c2ccc(OC(F)F)cc2)o1	0	-3	80*!	5	-16	0
Cc1cc(C(=O)Cn2cnc3cc(F)ccc3c2=O)c(C)n1C1CC1	-1	1	121	2	2	0
CCC/C(=C1/c2ccccc2C(=O)N1c1ccccc1)c1c(C)noc1C	.	-5	.	1	-21	0
Cc1ccccc1-c1ccc2c(c1)[C@@H]1C[C@H]3[C@@H](CN1CC2)[C@H](C)OC(C1CCCCC1)N3C (stereo partly drawn)	.	-6	.	6	-25	0
Cc1ccc(NC(=S)NCc2ccc(Cl)cc2)c(C)c1	3	1	115	1	16	0
COC(=O)c1sc2nc3c(cc2c1N)C(=O)CC(C)(C)C3	1	1	83*	0	3	0
CCOC(=O)c1[nH]c2ccccc2c1NC(=O)c1ccc2c(c1)OCO2	0	2	-8.4*	5	6	3
COc1ccc(S(=O)(=O)N2CCOCC2)cc1NC(=O)CN1C(=O)NC2(CCC(C)CC2)C1=O (stereo not drawn)	0	-5	98	6	-7	0
N#C/C(C(=O)NCc1ccccc1)=C1/N=C(NC(=O)c2cccs2)c2ccccc21	14	1	85*	4	5	0
Cc1nnc(NC(=O)c2ccc(-c3ccc(Cl)cc3)o2)s1	-2	-4	22*	3	-18	0
COC(=O)c1cc2c(c3c4cc(C)ccc4n(S(=O)(=O)c4cccc(C)c4)c13)C(=O)N(Cc1ccc(C(F)(F)F)cc1)C2	.	-1	.	12	-4	0
O=S(=O)(Nc1nc2ccccc2nc1Cl)c1cccc(C(F)(F)F)c1	5	-13	103	42*	-35	1
CCC(NC(=O)CCCN1C(=O)COc2ccc(C)cc21)c1ccccc1 (stereo not drawn)	.	-3	.	-2	-2	1
O=C(O)CC1CC(O)CCC1=O (stereo not drawn)	-1	-4	.	1	-5	-1
CCN(CC(=O)Nc1ccc(Br)cc1)CC(=O)Nc1cc(C)on1	1	-7	66*	-2	-23	-1
Cc1ccc(-n2nc3ccc(N)cc3n2)cc1	1	-124	104	11	-423	35*
CCOC(=O)CSc1nc2c(sc(=S)n2-c2ccccc2)c(=O)[nH]1	4	3	93	26	6	0
CCOC(=O)c1sc(NC(=O)CSc2nc(-c3ccco3)cc(C(F)(F)F)n2)c(C(=O)OCC)c1C	3	-2	98	1	6	-1
CCN(CC)S(=O)(=O)c1ccc(N2CC(C(=O)NCc3ccco3)CC2=O)cc1 (stereo not drawn)	-2	-1	99	3	-4	0
O=C(Cc1ccc2ccccc2c1)Nc1ccccc1Br	0	0	87*	2	12	0
Cc1ccc(Cl)cc1N(CC(=O)Nc1cccc(N(C)S(C)(=O)=O)c1)S(C)(=O)=O	0	-2	101	0	0	0
N#CC1=C2SCN(Cc3ccco3)CN2C(=O)CC1c1cccc2ccccc12 (stereo not drawn)	0	2	.	37*	1	0
Cc1cccc(/C=C2/Sc3ccc(C(=O)NCCN4CCCC4)cc3NC2=O)c1	0	-3	115	18	3	-3
Cc1n[nH]c(=O)c2c(NC(=O)CSc3nnc(C4CC4)n3C)oc(C)c12	0	-4	102	2	-3	0
CCOc1ccccc1N1CCN(S(=O)(=O)c2ccc3c4c(cccc24)C(=O)N3)CC1	1	-2	105	37*	0	0
c1ccc2ncccc2c1	0	.	77*	.	.	.
COc1ccc(NC(=O)c2oc3ccccc3c2NC(=O)c2ccc(OC)c(OC)c2)c(OC)c1	1	0	7.3*	2	-3	1
CC(=O)N1CCCc2cc(S(=O)(=O)NCc3ccc(C)cc3)ccc21	1	-1	87	-1	7	0
CSc1nc2nccc(-c3ccc4c(c3)OCO4)n2n1	3	-51	104*	-1	-155	4
